Measurements reported in PubChem BioAssay (NCATS).
Results filed as inconclusive are left out. Values without a mark were called inactive. Active and inactive are the calls of the source. The call rests on the fitted dose curve; in most records, active means well fitted curve in the direction sought with a large enough effect; inconclusive means small, poorly fitted or top-dose-only effect, or another doubt; inactive means no such curve, though single readings can be large; an effect the other way counts as inactive or inconclusive.

assay: qHTS of pediatric cancer cell lines to identify multiple opportunities for drug repurposing: Primary screen for DAOY cells (AID 1347090); conditions: DAOY medulloblastoma viability, CellTiter-Glo luminescence, 48 h; series mostly up to 46 µM; activity change, negative = cytotoxic: at the top concentration; further: nearly all actives have a fitted effect of over 55% in size;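 on activity change, negative = cytotoxic: plate controls were DMSO for no effect and bortezomib for full effect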
Outline: (§1)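 Eight- or eleven-point concentration series, 48 h treatment at 37 degrees C in growth media; readout CellTiter-Glo luminescence. Potency and efficacy were taken from the concentration-response curves.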
Potency means the concentration at half of the fitted maximal effect.

SMILES | Potency | activity change, negative = cytotoxic
O=C1NCCc2[nH]c(-c3ccncc3)cc21 | 4.69 µM (active) | 
Cc1noc(-c2ccc(CSCCC(=O)O)cc2)c1NC(=O)OC(C)c1ccccc1Cl (stereo not drawn) |  | -18.8%
CC[C@H]1OC(=O)[C@H](C)[C@@H](O[C@H]2C[C@@](C)(OC)[C@@H](O)[C@H](C)O2)[C@H](C)[C@@H](O[C@@H]2O[C@H](C)C[C@H](N(C)C)[C@@H]2O)[C@](C)(OC)C[C@@H](C)C(=O)[C@H](C)[C@@H](O)[C@]1(C)O |  | -9.35%
CC(=O)SCC(Cc1ccccc1)C(=O)NCC(=O)OCc1ccccc1 (stereo not drawn) | 2.35 µM (active) | 
COc1cccc2c1C(=O)c1c(O)c3c(c(O)c1C2=O)C[C@@](O)(C(=O)CO)C[C@@H]3O[C@H]1C[C@H](N)[C@@H](O)[C@H](C)O1 | 1.87 µM (active) | 
N#Cc1cc(NC(=O)Nc2nnc(-c3ccncc3)s2)ccc1-c1cn[nH]c1 |  | 1.15%

assay: qHTS of pediatric cancer cell lines to identify multiple opportunities for drug repurposing: Primary screen for SJ-GBM2 cells (AID 1347091); conditions: SJ-GBM2 viability, CellTiter-Glo luminescence, 48 h; series mostly up to 46 µM; activity change, negative = cytotoxic: at the top concentration;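 on activity change, negative = cytotoxic: plate controls were DMSO neutral control for no effect and bortezomib for full effect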
Outline: as §1

SMILES | activity change, negative = cytotoxic | Potency
CCCCCCCCCCCCCCCC(=O)OC[C@@H](NC(=O)C(Cl)Cl)[C@H](O)c1ccc([N+](=O)[O-])cc1 | 26.1% | 
Cn1cc(C[C@@H](N)C(=O)O)c2ccccc21 | 5.69% [at 16.1 µM] | 
N[C@H]1CN(c2c(F)cc3c(=O)c(C(=O)O)cn(C4C[C@@H]4F)c3c2Cl)CC12CC2 (stereo partly drawn) | 88.6% | 
C=CC1=C(C(=O)O)N2C(=O)[C@@H](NC(=O)C(=NO)c3csc(N)n3)[C@H]2SC1 | 22.1% | 
C[C@@H](Cc1cc2c(c(C(N)=O)c1)N(CCCO)CC2)NCCOc1ccccc1OCC(F)(F)F | 0.801% | 
C[C@H]1COc2c(N3CCN(C)CC3)c(F)cc3c(=O)c(C(=O)O)cn1c23 | 68% | 
C=CCNC1=C2C[C@@H](C)C[C@H](OC)[C@@H](O)[C@@H](C)C=C(C)[C@H](OC(N)=O)[C@@H](OC)C=CC=C(C)C(=O)NC(=CC1=O)C2=O |  | 0.59 µM (active)
CCNC(=O)c1cc2c(-c3cc(OCCN4CCCC4)c(Cl)cc3Cl)nc(N)nc2s1 |  | 2.09 µM (active)
COC(=O)[C@H](CCCN=C(N)N)NS(=O)(=O)c1ccc(C)cc1 | 12.2% | 
CCCNS(=O)(=O)Nc1ncnc(OCCOc2ncc(Br)cn2)c1-c1ccc(Br)cc1 | 20.9% | 
Cn1cc(C=CC(=O)c2cccc(F)c2)cc1C=CC(=O)NO | 22.7% | 
C[C@@H]1CC[C@@]2(OC1)OC1CC3C4CC=C5CC(O)CCC5(C)C4CCC3(C)C1[C@@H]2C (stereo partly drawn) | 19.3% | 
Cn1c(Nc2ccc(C(F)(F)F)cc2)nc2cc(Oc3ccnc(-c4ncc(C(F)(F)F)[nH]4)c3)ccc21 |  | 0.662 µM (active)
CC(C)(O)[C@H]1CC[C@@](C)([C@H]2[C@@H](O)C[C@@]3(C)[C@@H]4C[C@H](O[C@@H]5O[C@H](CO)[C@@H](O)[C@H](O)[C@@H]5O)[C@H]5C(C)(C)[C@@H](O[C@@H]6OC[C@@H](O)[C@H](O)[C@@H]6O)CC[C@@]56C[C@@]46CC[C@]23C)O1 | 21.9% | 
CC(=O)O[C@H]1C[C@@H]2CC[C@H]3[C@H]4C[C@H]([N+]5(C)CCCCC5)[C@@H](OC(C)=O)[C@@]4(C)CC[C@@H]3[C@@]2(C)C[C@H]1[N+]1(C)CCCCC1 | 14.1% | 
O=C1c2c(O)cccc2[C@@H]([C@@H]2O[C@H](CO)[C@@H](O)[C@H](O)[C@H]2O)c2cc(CO)cc(O)c21 | 8.46% | 

SMILES | activity change, negative = cytotoxic | Potency
Nc1nc(=O)n([C@H]2C[C@H](O)[C@@H](CO)O2)cc1F | 19.4% | 
OCCNC1CCCc2c1[nH]c1ccc(-c3ccccc3)cc21 (stereo not drawn) |  | 23.5 µM (active)
CC[C@H](CC[C@@H](C)[C@H]1CC[C@H]2[C@@H]3CC=C4C[C@@H](O)CC[C@]4(C)[C@@H]3CC[C@]12C)C(C)C | 15.2% | 
Nc1ccc(C(=O)Nc2cccc(-c3nc(N4CCOCC4)c4oc5ncccc5c4n3)c2)cn1 |  | 3.72 µM (active)
CC(=O)OCC(=O)[C@@]12N=C(C)O[C@H]1C[C@H]1[C@@H]3CCC4=CC(=O)C=C[C@]4(C)[C@@H]3[C@@H](O)C[C@@]12C | 11.7% | 
COC(=O)[C@@H]1[C@H]2C[C@@H]3c4[nH]c5ccccc5c4CCN3C[C@@H]2CC[C@@H]1O | 8.45% | 
C[C@H]1C[C@H]2[C@@H]3CCC4=CC(=O)C=C[C@]4(C)[C@@H]3C(=O)C[C@]2(C)[C@@]1(O)C(=O)CO | -7.84% | 
CC(=CC(=O)Nc1ccccc1C(=O)O)c1ccc2ccccc2c1 | -3.29% | 
C[C@H](NC(=O)[C@@H](O)c1cc(F)cc(F)c1)C(=O)N[C@@H]1C(=O)N(C)c2ccccc2-c2ccccc21 | -1.28% | 
O=C1NCCc2[nH]c(-c3ccncc3)cc21 |  | 2.35 µM (active)
Cc1noc(-c2ccc(CSCCC(=O)O)cc2)c1NC(=O)OC(C)c1ccccc1Cl (stereo not drawn) | 27% | 
CC[C@H]1OC(=O)[C@H](C)[C@@H](O[C@H]2C[C@@](C)(OC)[C@@H](O)[C@H](C)O2)[C@H](C)[C@@H](O[C@@H]2O[C@H](C)C[C@H](N(C)C)[C@@H]2O)[C@](C)(OC)C[C@@H](C)C(=O)[C@H](C)[C@@H](O)[C@]1(C)O | 0.407% | 
CC(=O)SCC(Cc1ccccc1)C(=O)NCC(=O)OCc1ccccc1 (stereo not drawn) |  | 5.9 µM (active)
COc1cccc2c1C(=O)c1c(O)c3c(c(O)c1C2=O)C[C@@](O)(C(=O)CO)C[C@@H]3O[C@H]1C[C@H](N)[C@@H](O)[C@H](C)O1 |  | 0.264 µM (active)
CC(C)Oc1ccc(C(=O)N[C@H](CNC(=O)CN(C)C)Cc2ccc(-c3cn4cccc([C@H](C)O)c4n3)cc2)cc1Cl |  | 0.148 µM (active)
N#Cc1cc(NC(=O)Nc2nnc(-c3ccncc3)s2)ccc1-c1cn[nH]c1 | 0.845% | 
